# Data from the supplement of paper PMC8728848.
# Only a selection was taken, and the strongest signals are over-represented in it overall.
# Legend:
# Assay in all cases: glycan array binding signal (z-score within array); higher = stronger binding
# Conditions in all cases: glycan notation: IUPAC condensed, linker removed
# [1] = target: Fuc(a1-2)Gal(b1-3)[Fuc(a1-4)]GlcNAc
# Procedure, shortened: (§1)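 Arrays were curated from the Consortium for Functional Glycomics database, 3228 in total, and kept only where the protein sequence was available. Binding is expressed as a within-array Z-score. This score was averaged across arrays of the same protein sequence at different concentrations or buffers and across linkers, and negative values can be read as non-binding.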
# [2] = target: Fuc(a1-3)[Gal(b1-4)]Glc6S
# Procedure, shortened: as §1
# [3] = target: Fuc(a1-3)[Gal(b1-4)]GlcNAc(b1-4)Gal(b1-4)[Fuc(a1-3)]GlcNAc
# Procedure, shortened: as §1
# [4] = target: Fuc(a1-3)[Gal3S(b1-4)]Glc6S
# Procedure, shortened: as §1
# [5] = target: Fuc(a1-3)[Gal3S(b1-4)]GlcNAc6S
# Procedure, shortened: as §1
# [6] = target: Gal(a1-6)Glc
# Procedure, shortened: as §1
# [7] = target: Gal(b1-3)Gal
# Procedure, shortened: as §1
# [8] = target: Gal(b1-4)Glc6S
# Procedure, shortened: as §1
# [9] = target: Gal(b1-4)GlcNAc(b1-3)Gal(b1-4)[Fuc(a1-3)]GlcNAc(b1-3)Gal(b1-4)[Fuc(a1-3)]GlcNAc
# Procedure, shortened: as §1
# [10] = target: Gal(b1-4)GlcNAc(b1-6)Gal(b1-4)GlcNAc
# Procedure, shortened: as §1
# [11] = target: Gal3S(b1-3)GlcNAc
# Procedure, shortened: as §1
# [12] = target: Gal3S(b1-3)[Fuc(a1-4)]GlcNAc
# Procedure, shortened: as §1
# [13] = target: Gal3S6S(b1-4)GlcNAc6S
# Procedure, shortened: as §1
# [14] = target: Gal6S(b1-4)GlcNAc
# Procedure, shortened: as §1
# [15] = target: GlcNAc(b1-4)Gal(b1-4)GlcNAc
# Procedure, shortened: as §1
# [16] = target: Man(a1-2)Man(a1-3)[Man(a1-6)]Man(a1-6)[Man(a1-2)Man(a1-3)]Man(b1-4)GlcNAc(b1-4)GlcNAc
# Procedure, shortened: as §1
# [17] = target: Man(a1-3)[Man(a1-6)]Man(a1-6)[Man(a1-3)]Man
# Procedure, shortened: as §1
# [18] = target: Man(a1-3)[Man(a1-6)]Man(b1-4)GlcNAc(b1-4)GlcNAc
# Procedure, shortened: as §1
# [19] = target: Neu5Ac(a2-3)Gal(b1-3)GalNAc
# Procedure, shortened: as §1
# [20] = target: Neu5Ac(a2-3)Gal(b1-3)GalNAc(b1-3)Gal(b1-4)GlcNAc
# Procedure, shortened: as §1
# [21] = target: Neu5Ac(a2-3)Gal(b1-3)GlcNAc
# Procedure, shortened: as §1
# [22] = target: Neu5Ac(a2-3)Gal(b1-3)[Neu5Ac(a2-3)Gal(b1-4)]GlcNAc
# Procedure, shortened: as §1
# [23] = target: Neu5Ac(a2-3)Gal(b1-4)GlcNAc(b1-3)Gal(b1-4)GlcNAc
# Procedure, shortened: as §1
# [24] = target: Neu5Ac(a2-3)Gal(b1-4)[Fuc(a1-3)]GlcNAc6S
# Procedure, shortened: as §1
# [25] = target: Neu5Ac(a2-3)Gal6S(b1-4)[Fuc(a1-3)]GlcNAc
# Procedure, shortened: as §1
# [26] = target: Neu5Ac(a2-3)[GalNAc(b1-4)]Gal(b1-4)Glc
# Procedure, shortened: as §1
# [27] = target: Neu5Ac(a2-8)Neu5Ac(a2-8)Neu5Ac(a2-3)[GalNAc(b1-4)]Gal(b1-4)Glc
# Procedure, shortened: as §1
# [28] = target: Neu5Ac9Ac(a2-6)Gal(b1-4)GlcNAc
# Procedure, shortened: as §1
binder,measurement,setting,value
"L-Selectin (Homo sapiens), P14151 (protein) MIFPWKCQSTQRDLWNIFKLWGWTMLCCDFLAHHGTDCWTYHYSEKPMNWQRARRFCRDNYTDLVAIQNKAEIEYLEKTLPFSRSYYWIGIRKIGGIWTWVGTNKSLTEEAENWGDGEPNNKKNKEDCVEIYIKRNKDAGKWNDDACHKLKAALCYTASCQPWSCSGHGECVEIINNYTCNCDVGYYGPQCQFVIQCEPLEAPELGTMDCTHPLGNFSFSSQCAFSCSEGTNLTGIEETTCGPFGNWSSPEPTCQVIQCEPLSAPDLGIMNCSHPLASFSFTSACTFICSEGTELIGKKKTICESSGIWSNPSPICQKLDKSFSMIKEGDYNPLFIPVAVMVTAFSGLAFIIWLARRLKKGKKSKRSMNDPY",glycan array binding signal (z-score),[1],-0.36
same,glycan array binding signal (z-score),[2],0.137
same,glycan array binding signal (z-score),[3],-0.145
same,glycan array binding signal (z-score),[4],6.9
same,glycan array binding signal (z-score),[5],8.15
same,glycan array binding signal (z-score),[6],0.48
same,glycan array binding signal (z-score),[7],-0.315
same,glycan array binding signal (z-score),[8],0.942
same,glycan array binding signal (z-score),[9],-0.38
same,glycan array binding signal (z-score),[10],-0.336
same,glycan array binding signal (z-score),[11],-0.333
same,glycan array binding signal (z-score),[12],3.08
same,glycan array binding signal (z-score),[13],4.59
same,glycan array binding signal (z-score),[14],-0.078
same,glycan array binding signal (z-score),[15],0.119
same,glycan array binding signal (z-score),[16],-0.024
same,glycan array binding signal (z-score),[17],-0.198
same,glycan array binding signal (z-score),[18],-0.246
same,glycan array binding signal (z-score),[19],0.005
same,glycan array binding signal (z-score),[20],-0.116
same,glycan array binding signal (z-score),[21],-0.147
same,glycan array binding signal (z-score),[22],-0.044
same,glycan array binding signal (z-score),[23],-0.338
same,glycan array binding signal (z-score),[24],9.18
same,glycan array binding signal (z-score),[25],-0.028
same,glycan array binding signal (z-score),[26],-0.363
same,glycan array binding signal (z-score),[27],-0.314
same,glycan array binding signal (z-score),[28],0.073
